High-throughput results: PubChem BioAssay, National Center for Advancing Translational Sciences (NCATS)
MARV entry inh – blocks Marburg virus binding to or entry into cells; Marburg virus pseudotyped entry inhibition, cell reporter; Potency, µM (highest dose often 37.8 µM), for inactives: top-dose activity change, negative = inhibition, usual class: inhibitors; 300,000 tested, 1.8% active; calls by dose curve; tested in HEK293 cells; further: potency means the concentration at half of the fitted maximal effect
FMDV antiviral – foot and mouth disease virus antiviral activity. Potency, µM (highest dose often 57.9 µM), for inactives: at the highest dose activity change, negative = inhibition, actives largely listed as inhibitors. 410,000 tested, 1.2% active. FMDV antiviral cell-based qHTS; calls by dose curve; tested in HEK293T cells; further: read-out not given here; potency means the concentration at half of the fitted maximal effect; nearly all actives have a fitted effect of over 45% in size
LASV entry inh – Lassa virus entry inhibition; Potency, µM (titrated, usually from 37.9 µM), for the others: at the highest dose activity change, negative = inhibition, most hits filed as inhibitors; AID 540256; 300,000 tested, 1.2% active; Lassa virus pseudotype entry inhibition, cell reporter; calls by dose curve; tested in HEK293 cells; further: potency means the concentration at half of the fitted maximal effect; nearly all actives have a fitted effect of over 50% in size
HCMV antiviral – human cytomegalovirus inhibition; HFF cells, HCMV-luciferase reporter, 72 h; hits give low values; activity change, negative = inhibition, % at 57.5 µM; 410,000 tested, 4.5% active; AID 1259415; in the data active means activity change below about -60%; inconclusive means no clear call, values can overlap the other calls; inactive means above about -39%
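Screen run at 2 compound doses on HFFs infected with reporter HCMV, MOI 1 PFU/cell. Luciferase activity from cell lysates at 72 h post infection gave inhibition relative to buffer-only and Salinomycin wells.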
HCV inh – blocks hepatitis C virus. Huh7.5.1 HCVcc-Cre infection, luciferase reporter, 44 h. Potency, µM (series often up to 41.8 µM), without a hit: at the top dose activity change, negative = inhibition, hits mostly inhibitors. 340,000 tested, 3.4% active; active means well fitted inhibition curve with a large enough effect; inconclusive means small, poorly fitted or top-dose-only effect, or another doubt; inactive means no such curve, though single readings can be large or run the other way; further: potency means the concentration at half of the fitted maximal effect
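Antiviral activity was scored by luciferase reporter output from cells infected with HCVcc-Cre (~0.5 moi) in presence of compound, 44 h infection period, cells seeded 1,000/well 4 h prior.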
* hit, by the source's call; ? = inconclusive; / = no result given; ! = not active in a repeat; [ ] = dose if it differs, or a comment. Rows were chosen to be rich in hits. Some 7.9% of all compounds tested hit in one or more screens of this group. On the % scale 0 is the no-effect control and ±100 the full control effect.

SMILES	MARV entry inh	FMDV antiviral	LASV entry inh	HCMV antiviral	HCV inh
CN1/C(=C/c2cccc[n+]2C)Sc2ccccc21	/	?	/	-97*	?
N#Cc1c(N)nc2c(c1-c1cccnc1)CCCCC2	6%	-26%	?	-62*	-16%
CCN(c1ccccc1)S(=O)(=O)c1nnc(NC(=O)C(C)Oc2ccccc2)s1 (configuration not stated)	/	-12%	?	-5	/
Cc1ccc(Cn2c(=O)c3cccnc3n(Cc3ccc(C)cc3)c2=O)cc1	3%[46.1 µM]	2%	/	6	/
COc1ccccc1C(=O)N/N=C/c1ccc2c(c1)OCO2	?	49%	?	91	3%
Cc1cc(C)c[n+](CC(=O)c2ccc(NC(=O)c3ccccc3)cc2)c1	14%[46.1 µM]	2%	-2%	-32	-1%
CC(Sc1nc2cc([N+](=O)[O-])ccc2n1-c1ccc(F)cc1)C(=O)NCc1ccc2c(c1)OCO2 (configuration not stated)	?	-2%	?	-22	?
O=C(C1CCCCC1)N1CCN(c2ccnc3cc(Cl)ccc23)CC1	?	28µM*	7.9µM*	-83*	?
CCCOc1ccc(C(=O)NNC(=S)NC(=O)c2cccs2)cc1	11µM*	0%	?	?	?
O=C(N/N=C/c1ccco1)C1CC1	14%	-16%	19%	-23	-3%
O=C(CCc1nnc2ccc(NCc3ccco3)nn12)Nc1cccc(F)c1	/	-21%	/	23	-5%
Cc1ccc(C(=O)N(Cc2cc3ccc(F)cc3nc2N2CCC(O)CC2)CC2CCCO2)cc1 (configuration not stated)	/	-6%	/	/	/
Cc1ccc(NC(=O)Nc2nc3ccccc3s2)cc1NC(=O)Nc1nc2ccccc2s1	/	4%	/	-74*	14µM*
O=C1CC[C@@H](C(=O)NCC2Cc3cc(Cl)cc(-c4ccc5[nH]ccc5c4)c3O2)N1 (some centres not stated)	/	-15%	/	/	/
O=C(NCc1cccnc1)c1nc(-c2ccc(C(F)(F)F)cc2)no1	?	-27%	-9%	-61*	?
Cc1cc(Cl)nc(-c2ccccc2)n1	/	-17%	/	?	11%
CCOCCCNC(=O)C(NC(=O)c1ccc(NC(C)=O)cc1)c1ccc(C)cc1 (configuration not stated)	?	11%	4%	26	4%
O=C(N[C@@H]1c2ccccc2C2(CCN(Cc3c(O)ccc4ccccc34)CC2)[C@H]1O)c1ccccc1	/	13%	/	/	/
CCN(CC)S(=O)(=O)c1ccc(C)c(NC(=O)CNc2cccc(S(=O)(=O)N3CCCC3)c2)c1	-21%	?	-28%[46.1 µM]	?	10µM*
Cc1cc(N2C(=O)C(=O)/C(=C(/O)c3ccccc3)[C@H]2c2cccs2)no1	21%	/	/	/	/
CCOC(=O)c1sc(NC(=O)Nc2ccccc2)cc1C	16µM*	38%	14µM*	-24	?
Cc1ccc(Cl)cc1N1CCN(C(=O)CCn2c(=O)c3cccn3c3cccnc32)CC1	/	?	0%[46.1 µM]	-3	/
CCOc1ccc(/C=N/NC(=O)c2cc(-c3ccccc3)nc3ccccc23)cc1O	3%	?	/	-29	-29%
COc1cc(NC(=O)c2cccc3c(-c4cccnc4)coc23)cc(OC)c1OC	/	13µM*	/	-39	/
Cc1ccc(CNC(=O)CCCCn2c(=O)c3ccccc3n(Cc3ccc(Cl)cc3)c2=O)cc1	1%[46.1 µM]	-6%	-4%[46.1 µM]	-5	/
SMILES	MARV entry inh	FMDV antiviral	LASV entry inh	HCMV antiviral	HCV inh
Cc1ccc(-c2nnc(NC(=O)Cc3ccc(F)cc3)o2)c(C)c1	/	3%	/	/	-11%
CC(C)C1N(C(=O)N(C)C)CCN1S(=O)(=O)c1ccccc1 (configuration not stated)	2%[46.1 µM]	7%	0%	13	-6%
CCN(CC)C1Oc2cc3c(cc2C(c2cc(OC)c(O)c(OC)c2)C1C)OCO3 (configuration not stated)	-9%	-16%	?	62	-23%
CC(=O)N1c2ccc(S(=O)(=O)N3CCC(C(=O)Nc4cccc(C)n4)CC3)cc2CC1C (configuration not stated)	/	-19%	/	-87*	1.3µM*
O=C(NCC1CCN(Cc2ccccc2)CC1)[C@H]1O[C@@H](n2ccc(=O)[nH]c2=O)[C@H](O)[C@@H]1O	/	-16%	/	24	/
O=C(c1ccccc1Br)N(Cc1ccco1)Cc1ccco1	11%[46.1 µM]	-6%	-5%[46.1 µM]	-38	/
C[C@@]12C(=O)N(c3cccc(F)c3)C(=O)N1[C@@H]1c3ccccc3OC[C@@H]1[C@H]2c1ccccc1	/	?	/	-101*	?
CCCCOc1ccc(C(=O)NCC2(c3ccc(OC)cc3)CCOCC2)cc1	?	-18%	2.8µM*	-38	-10%
c1ccc(C2=Nn3c(Cn4nnc5ccccc54)nnc3SC2)cc1	1%[46.1 µM]	6%	13%	9	9%
CN1CCN(C(c2ccccc2)c2ccc(Cl)cc2)CC1 (configuration not stated)	/	-6%	/	-10	?
C=CCn1c(O)c(N=NC(=S)Nc2ccccc2F)c2cc(S(=O)(=O)N3CCOCC3)ccc21	?	-23%	?	-70*	?
CN1C(C(=O)Nc2cccc(O)c2)=CC(c2ccco2)=NS1(=O)=O	?	-27%	-6%[46.1 µM]	-63*!	-15%
C#CCOc1ccccc1/C=N/NC(=O)c1ccccc1OCc1ccccc1	/	18µM*	/	?	?
CN1Cc2c(N3CCOCC3)nc3sc(C(=O)c4ccc(Br)cc4)c(N)c3c2CC1(C)C	?	-1%	?	-95*	-86%
Cc1ccc(C(=O)Nc2ccc(N3CCCCC3)cc2)cc1	/	0%	/	37	/
Cc1cccnc1Nc1nc(-c2ccc(O)cc2)cs1	?	/	-29%	63	10µM*
O=C(Nc1cccc(C(=O)O)c1)Nc1ccccc1Cl	8.9µM*	10µM*	4µM*	-10	6%
COc1cccc(CN2C(=O)C(C)N(C(=O)c3ccccc3)c3ccccc32)c1 (configuration not stated)	10µM*	?	?	-71*	?
COc1cc(OC)c2cc(C(=O)N/N=C/c3ccccc3O)[nH]c2c1	/	-16%	/	-96*	8.9µM*
O=C(C1CCN(c2nc(-c3ccccc3)nc3c2CCC3)CC1)N1CCCC1	/	12%	/	-7	11µM*
CCOC(=O)c1c(C)oc2ncnc(N3CCN(c4ccccc4)CC3)c12	/	28µM*	-25%[46.1 µM]	-24	/
O=C(Cc1ccccc1)Nc1nonc1NC(=O)c1ccccc1	13µM*	17%	?	-11	-2%
O=C(c1cc(C(F)(F)F)cc(C(F)(F)F)c1)N1CCC[C@@]2(CCN(Cc3nccs3)C2)C1	/	-15%	/	/	/
COc1ccc(C(=O)Nn2c(SCC(=O)NCC3CCCO3)nc3ccccc3c2=O)cc1 (configuration not stated)	?	11µM*	7.3µM*	?	-9%
Cc1oc(-c2ccccc2Cl)nc1CSCC(=O)NC1CCCC1	-13%[46.1 µM]	-14%	-13%	-75*	-12%
CCN(C(=O)COC(=O)/C(=C/c1ccccc1)n1nnnc1C)C1CCCCC1	13µM*	22µM*	-8%	?	?
